Measurements from PubChem BioAssay.
Active and inactive are the calls of the source.

Tests used:
[1] = test system: PRMT1 (protein arginine N-methyltransferase 1); experiment: PRMT1 binders on small-molecule microarrays, primary screen, biochemical, small-molecule microarray, 635 nm fluorescence (AID 1088); settings: small-molecule microarray binding, higher = more signal;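 further: binding of Prmt1 protein to compounds spotted on small-molecule microarray slides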
[2] = yeast growth modulation, basal conditions, primary screen, YJM789 clinical isolate, OD600, 24 h (AID 1089);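 further: growth of clinical yeast isolate S. cerevisiae YJM 789 seeded 1000 cells per well; test concentration not given here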; settings: S. cerevisiae YJM789 growth, higher = more signal, called active from +8 up or from −8 down
[3] = fission yeast growth modulation, primary screen, strain 972, OD600, 24 h, no modulator (AID 1090);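 further: basal condition with compound alone and no growth modifier present; test concentration not given here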; settings: S. pombe 972 growth, higher = more signal, called active from +8 up or from −8 down
[4] = S. cerevisiae growth modulation with rapamycin, primary screen, strain BY4716, OD600, 96 h (AID 1091); settings: higher = more signal, called active from +8 up or from −8 down; further: test concentration not given here
[5] = target: Torsin-1A-interacting protein 2 (Homo sapiens) (UniProt Q8NFQ8); experiment: LULL1 binders on small-molecule microarray, primary screen, cell lysate, human LULL1 lysate, 635/667 nm fluorescence (AID 1092); settings: hLULL1 lysate binding, 635 nm fluorescence, higher = more signal;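 further: probe is lysate of COS7 cells overexpressing human LULL1; score merges per-feature 667 nm fluorescence with signal-to-noise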
Chain of Torsin-1A-interacting protein 2 (Homo sapiens) (Q8NFQ8 whole entry, looked up): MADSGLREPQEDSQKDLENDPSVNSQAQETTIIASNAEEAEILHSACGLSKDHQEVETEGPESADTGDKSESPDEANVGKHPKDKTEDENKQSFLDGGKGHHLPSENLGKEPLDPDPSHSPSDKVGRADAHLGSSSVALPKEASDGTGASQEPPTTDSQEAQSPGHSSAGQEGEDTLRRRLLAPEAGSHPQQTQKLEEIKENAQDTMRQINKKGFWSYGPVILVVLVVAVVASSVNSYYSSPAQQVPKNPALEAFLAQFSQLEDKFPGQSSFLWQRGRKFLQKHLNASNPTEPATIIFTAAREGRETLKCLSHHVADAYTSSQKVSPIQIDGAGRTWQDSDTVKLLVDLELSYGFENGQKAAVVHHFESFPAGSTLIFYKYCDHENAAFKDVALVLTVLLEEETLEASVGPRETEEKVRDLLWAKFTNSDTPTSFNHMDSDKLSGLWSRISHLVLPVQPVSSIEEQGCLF

[6] = E. coli growth modulation, two-sided OD650, primary screen, E. coli filamentation project, strain DRC41, 24 h (AID 1093); settings: OD650, 24 h, higher = more signal, called active from +8 up or from −8 down;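 further: MC1000 strain lacking acrAB efflux and sulA so SOS filamentation is blocked; test concentration not given here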
[7] = small-molecule microarray binders of probe aLefty2, primary screen, biochemical, biotinylated probe, 635/667 nm fluorescence (AID 1094); settings: higher = more signal;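 further: score merges spot fluorescence near 667 nm with spot signal-to-noise ratio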
[8] = test system: Noggin (protein binding on small-molecule microarray); experiment: Noggin binders on small-molecule microarray, primary screen, biochemical, 635/667 nm fluorescence (AID 1095); settings: 635 nm fluorescence, higher = more signal;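 further: score merges 667 nm feature fluorescence with signal to noise over triplicate slides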
[9] = target: Neurogenic locus notch homolog protein 3 (Homo sapiens) (UniProt Q9UM47); experiment: NOTCH3 binders on small-molecule microarray, primary screen, biochemical, 635/667 nm fluorescence (AID 1096); settings: NOTCH3 binding, 635 nm fluorescence, higher = more signal
Chain of Neurogenic locus notch homolog protein 3 (Homo sapiens) (Q9UM47 whole entry, looked up): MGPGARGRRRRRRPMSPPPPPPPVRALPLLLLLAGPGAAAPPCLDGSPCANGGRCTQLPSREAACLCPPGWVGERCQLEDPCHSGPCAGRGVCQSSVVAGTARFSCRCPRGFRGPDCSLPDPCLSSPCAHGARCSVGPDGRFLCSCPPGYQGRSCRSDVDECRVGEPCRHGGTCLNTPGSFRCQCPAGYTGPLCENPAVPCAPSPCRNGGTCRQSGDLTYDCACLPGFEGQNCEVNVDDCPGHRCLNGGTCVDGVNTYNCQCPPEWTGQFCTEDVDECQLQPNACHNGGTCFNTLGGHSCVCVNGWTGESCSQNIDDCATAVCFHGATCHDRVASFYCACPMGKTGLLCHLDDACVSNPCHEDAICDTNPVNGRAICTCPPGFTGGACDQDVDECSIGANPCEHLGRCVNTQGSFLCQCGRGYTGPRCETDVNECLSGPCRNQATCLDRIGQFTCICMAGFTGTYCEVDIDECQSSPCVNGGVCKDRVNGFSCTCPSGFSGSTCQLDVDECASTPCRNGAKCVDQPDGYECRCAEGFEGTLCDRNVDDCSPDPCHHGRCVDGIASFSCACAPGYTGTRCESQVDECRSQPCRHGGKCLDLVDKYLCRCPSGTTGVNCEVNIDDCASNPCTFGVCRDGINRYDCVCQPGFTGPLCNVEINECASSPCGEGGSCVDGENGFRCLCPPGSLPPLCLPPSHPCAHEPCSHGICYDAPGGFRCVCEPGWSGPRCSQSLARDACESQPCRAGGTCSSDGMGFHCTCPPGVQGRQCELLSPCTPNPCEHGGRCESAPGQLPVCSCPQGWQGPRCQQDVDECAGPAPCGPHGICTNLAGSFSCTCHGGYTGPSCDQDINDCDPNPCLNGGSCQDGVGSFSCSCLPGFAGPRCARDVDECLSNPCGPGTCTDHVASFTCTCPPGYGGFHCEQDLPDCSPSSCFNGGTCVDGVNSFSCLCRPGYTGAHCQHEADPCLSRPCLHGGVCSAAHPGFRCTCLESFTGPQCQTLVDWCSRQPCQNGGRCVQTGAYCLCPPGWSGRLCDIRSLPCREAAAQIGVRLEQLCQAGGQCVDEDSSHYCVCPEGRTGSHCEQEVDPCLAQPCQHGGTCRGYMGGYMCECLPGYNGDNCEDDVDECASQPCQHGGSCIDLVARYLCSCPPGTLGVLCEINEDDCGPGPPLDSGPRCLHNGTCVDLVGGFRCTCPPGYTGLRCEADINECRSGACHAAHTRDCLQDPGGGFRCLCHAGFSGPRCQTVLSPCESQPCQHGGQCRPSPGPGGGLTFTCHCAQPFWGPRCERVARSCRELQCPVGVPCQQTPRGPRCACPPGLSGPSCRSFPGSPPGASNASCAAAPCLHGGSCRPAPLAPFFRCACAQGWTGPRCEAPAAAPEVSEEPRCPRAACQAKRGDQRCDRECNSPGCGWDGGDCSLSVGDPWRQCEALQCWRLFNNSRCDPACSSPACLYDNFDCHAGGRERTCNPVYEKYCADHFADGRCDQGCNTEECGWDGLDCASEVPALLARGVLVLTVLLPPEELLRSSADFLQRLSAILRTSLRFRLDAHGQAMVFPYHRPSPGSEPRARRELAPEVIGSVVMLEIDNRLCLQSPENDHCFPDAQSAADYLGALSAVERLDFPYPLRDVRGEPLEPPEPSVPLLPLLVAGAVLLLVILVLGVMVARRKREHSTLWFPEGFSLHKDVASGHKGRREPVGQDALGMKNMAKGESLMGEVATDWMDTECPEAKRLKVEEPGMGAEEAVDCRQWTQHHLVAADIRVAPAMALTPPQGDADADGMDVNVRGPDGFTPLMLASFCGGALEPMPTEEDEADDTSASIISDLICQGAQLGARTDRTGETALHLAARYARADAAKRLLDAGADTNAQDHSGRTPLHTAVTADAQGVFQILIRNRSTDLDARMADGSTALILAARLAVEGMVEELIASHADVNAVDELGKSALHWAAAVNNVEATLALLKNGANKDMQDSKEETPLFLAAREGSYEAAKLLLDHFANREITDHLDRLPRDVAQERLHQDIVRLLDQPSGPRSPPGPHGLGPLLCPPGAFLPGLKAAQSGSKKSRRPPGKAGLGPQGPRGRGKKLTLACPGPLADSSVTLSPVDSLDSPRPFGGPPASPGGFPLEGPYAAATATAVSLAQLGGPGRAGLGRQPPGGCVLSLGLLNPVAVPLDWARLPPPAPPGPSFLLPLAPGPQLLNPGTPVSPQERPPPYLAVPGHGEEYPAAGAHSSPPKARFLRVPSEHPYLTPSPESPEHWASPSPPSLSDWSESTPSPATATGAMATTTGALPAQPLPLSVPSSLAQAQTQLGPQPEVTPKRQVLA

[10] = small-molecule microarray binders of probe aEGFR, primary screen, biochemical, biotinylated probe, 635/667 nm fluorescence (AID 1097); settings: higher = more signal;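 further: probe is a biotinylated anti-EGFR antibody binding compounds printed on slides; score combines fluorescence near 667 nm and signal to noise of each spot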
[11] = test system: Plasmodium falciparum Sir2 (PF13_0152, Sir2A); experiment: pfSir2 binders on small-molecule microarrays, primary screen, biochemical, small-molecule microarray, 635 nm fluorescence (AID 1098); settings: small-molecule microarray binding, fluorescence 635 nm; higher = more signal;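 further: score merges spot fluorescence intensity with its signal-to-noise ratio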
[12] = small-molecule microarray binders of probe aDKK1, primary screen, biochemical, biotinylated probe, 635/667 nm fluorescence (AID 1099); settings: higher = more signal;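 further: score merges 667nm spot fluorescence with signal to noise across triplicate slides; reference of the scale not given here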
[13] = small-molecule microarray binders of probe aCHRDL2, primary screen, biochemical, biotinylated probe, 635/667 nm fluorescence (AID 1100); settings: higher = more signal
[14] = splicing luciferase reporter signal modulators, primary screen, spliceosome inhibition project, cell-based, HEK293, splice +/- reporter (AID 1101); settings: luminescence, 24 h, higher = more signal, called active from +8 up or from −8 down;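 further: HEK293 cells carrying a splicing-competent luciferase reporter gene; test concentration not given here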
[15] = target: Fibroblast growth factor 10 (Homo sapiens) (UniProt O15520); experiment: FGF10 binders on small-molecule microarrays, primary screen, biochemical, small-molecule microarray, 635 nm fluorescence (AID 1102); settings: FGF10 binding, fluorescence 635 nm, higher = more signal
Chain of Fibroblast growth factor 10 (Homo sapiens) (O15520 whole entry, looked up): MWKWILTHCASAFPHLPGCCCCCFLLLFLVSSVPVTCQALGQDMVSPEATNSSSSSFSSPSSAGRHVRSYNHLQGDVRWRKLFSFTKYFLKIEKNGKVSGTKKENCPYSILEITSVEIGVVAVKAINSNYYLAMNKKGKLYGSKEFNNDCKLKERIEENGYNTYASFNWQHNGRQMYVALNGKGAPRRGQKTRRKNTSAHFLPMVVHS

[16] = test system: glycogen synthase kinase-3 (GSK3A per assay name; protocol says GSK3B); experiment: GSK3 binders on small-molecule microarrays, primary screen, biochemical, small-molecule microarray, 635 nm fluorescence, GSK3A (AID 1103); settings: small-molecule microarray binding, fluorescence 635 nm; higher = more signal; further: the record names both GSK3A and GSK3B
[17] = target: Epidermal growth factor receptor (Homo sapiens) (UniProt P00533); experiment: EGFR binders on small-molecule microarrays, primary screen, biochemical, small-molecule microarray, 635 nm fluorescence (AID 1104); settings: EGFR binding, higher = more signal;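 further: score merges 667 nm emission intensity with spot signal to noise over triplicate slides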
Chain of Epidermal growth factor receptor (Homo sapiens) (P00533 whole entry, looked up): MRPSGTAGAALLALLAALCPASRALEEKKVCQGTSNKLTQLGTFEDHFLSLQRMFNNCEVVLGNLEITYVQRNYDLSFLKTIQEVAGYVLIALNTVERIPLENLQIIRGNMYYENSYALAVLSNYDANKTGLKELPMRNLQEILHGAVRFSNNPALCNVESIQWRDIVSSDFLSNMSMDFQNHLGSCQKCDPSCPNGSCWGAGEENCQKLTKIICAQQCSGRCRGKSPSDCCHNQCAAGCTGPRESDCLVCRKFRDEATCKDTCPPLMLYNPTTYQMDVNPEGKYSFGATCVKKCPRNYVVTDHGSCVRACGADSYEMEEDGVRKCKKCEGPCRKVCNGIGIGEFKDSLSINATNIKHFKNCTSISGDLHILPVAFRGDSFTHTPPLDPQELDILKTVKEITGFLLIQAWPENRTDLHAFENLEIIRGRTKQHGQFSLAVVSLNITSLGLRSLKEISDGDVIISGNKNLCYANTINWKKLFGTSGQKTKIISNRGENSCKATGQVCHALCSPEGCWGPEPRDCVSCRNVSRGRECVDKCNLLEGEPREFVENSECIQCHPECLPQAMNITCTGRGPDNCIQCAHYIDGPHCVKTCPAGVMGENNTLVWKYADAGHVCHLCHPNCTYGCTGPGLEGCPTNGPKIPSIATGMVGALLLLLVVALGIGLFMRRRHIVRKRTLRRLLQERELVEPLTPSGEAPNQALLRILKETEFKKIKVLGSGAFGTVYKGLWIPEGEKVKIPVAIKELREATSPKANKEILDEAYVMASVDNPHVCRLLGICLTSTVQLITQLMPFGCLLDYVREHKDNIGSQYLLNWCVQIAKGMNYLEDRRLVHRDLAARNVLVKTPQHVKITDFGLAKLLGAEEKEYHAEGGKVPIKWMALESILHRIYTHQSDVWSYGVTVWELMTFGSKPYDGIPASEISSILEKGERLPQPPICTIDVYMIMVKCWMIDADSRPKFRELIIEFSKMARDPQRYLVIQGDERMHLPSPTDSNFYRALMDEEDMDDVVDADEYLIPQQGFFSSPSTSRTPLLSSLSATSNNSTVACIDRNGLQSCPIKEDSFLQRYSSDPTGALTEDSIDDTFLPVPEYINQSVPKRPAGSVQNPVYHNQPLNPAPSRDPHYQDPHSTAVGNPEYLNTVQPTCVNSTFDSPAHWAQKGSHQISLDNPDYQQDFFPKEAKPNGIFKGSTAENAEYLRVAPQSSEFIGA

[18] = target: Follistatin-related protein 3 (Homo sapiens) (UniProt O95633); experiment: FSTL3 binders on small-molecule microarrays, primary screen, biochemical, small-molecule microarray, 635 nm fluorescence (AID 1105); settings: FSTL3 binding, higher = more signal;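 further: score merges emission near 667 nm and signal to noise per printed spot across three slides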
Chain of Follistatin-related protein 3 (Homo sapiens) (O95633 whole entry, looked up): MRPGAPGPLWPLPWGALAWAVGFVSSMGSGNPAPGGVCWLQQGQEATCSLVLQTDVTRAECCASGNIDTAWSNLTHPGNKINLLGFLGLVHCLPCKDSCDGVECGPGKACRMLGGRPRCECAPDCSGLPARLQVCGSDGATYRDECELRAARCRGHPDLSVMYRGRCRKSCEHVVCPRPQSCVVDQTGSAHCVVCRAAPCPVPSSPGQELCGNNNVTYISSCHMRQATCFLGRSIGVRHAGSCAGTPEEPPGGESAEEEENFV

[19] = target: Dickkopf-related protein 1 (Homo sapiens) (UniProt O94907); experiment: DKK1 binders on small-molecule microarrays, primary screen, biochemical, small-molecule microarray, 635 nm fluorescence scan (AID 1106); settings: DKK1 binding, higher = more signal;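 further: score merges emission near 667 nm with signal to noise over three replicate slides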
Chain of Dickkopf-related protein 1 (Homo sapiens) (O94907 whole entry, looked up): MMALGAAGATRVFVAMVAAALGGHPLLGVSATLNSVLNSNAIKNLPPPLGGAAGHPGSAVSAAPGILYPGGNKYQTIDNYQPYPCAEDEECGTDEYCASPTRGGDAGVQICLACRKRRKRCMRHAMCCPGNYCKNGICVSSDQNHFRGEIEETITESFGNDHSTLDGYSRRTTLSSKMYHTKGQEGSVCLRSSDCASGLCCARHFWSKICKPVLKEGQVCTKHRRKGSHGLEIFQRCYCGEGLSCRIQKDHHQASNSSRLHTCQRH

[20] = test system: Inhibin beta A chain (activin A); experiment: INHBA (activin A) binders on microarrays, primary screen, biochemical, small-molecule microarray, 635 nm fluorescence scan (AID 1107); settings: small-molecule microarray binding, higher = more signal;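 further: mouse activin A protein probed at 4.33 µg/mL on printed slides; score merges bound-protein fluorescence near 667 nm with spot signal-to-noise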

| SMILES | composite z-score [1] | z-score [2] | z-score [3] | z-score [4] | composite z-score [5] | z-score [6] | composite z-score [7] | composite z-score [8] | composite z-score [9] | composite z-score [10] | composite z-score [11] | composite z-score [12] | composite z-score [13] | z-score [14] | composite z-score [15] | composite z-score [16] | composite z-score [17] | composite z-score [18] | composite z-score [19] | composite z-score [20] |
| --- | --- | --- | --- | --- | --- | --- | --- | --- | --- | --- | --- | --- | --- | --- | --- | --- | --- | --- | --- | --- |
| O=C1N(CCS(=O)(=O)c2ccccc2)Cc2ccccc2[C@@H]2OC(c3ccc(OCCCO)cc3)=N[C@]12CCS(=O)(=O)c1ccccc1 | 1.53 | 2.61 (inactive) | 1.97 (inactive) | 6.29 (inactive) | 3.23 | 0.833 (inactive) | 0.338 | 1.06 | 1.02 | 0.266 | 1.14 | 0.846 | 0.788 | -0.42 (inactive) | 1.46 | 1.32 | 0.89 | 1.48 | 1.46 | 1.22 |
| C=CCOC(=O)[C@H]1[C@@H]2C(=O)O[C@@H](c3ccccc3)[C@@H](c3ccccc3)N2[C@@H](c2ccc(OCCOC(=O)[C@H]3C[C@H]4C(=O)N[C@@H](CCCCNC(C)=O)C(=O)N4[C@H]3c3cccc(OCCO)c3)cc2)[C@]12C(=O)Nc1ccc(I)cc12 | 1.55 | 1.15 (inactive) | 1.14 (inactive) | 4.54 (inactive) | 2.18 | 1.44 (inactive) | -0.431 | 1.87 | 1.1 | -0.336 | 1.14 | -0.886 | -0.887 | -1.5 (inactive) | 1.49 | 0.677 | 0.463 | 1.43 | 0.719 | 0.0677 |
| Cc1c(NC(=O)/C(C#N)=C/c2ccccc2Cl)c(=O)n(-c2ccccc2)n1C | 0.315 | -1.06 (inactive) | -1.76 (inactive) | -0.4 (inactive) | 3.03 | 0.245 (inactive) | -0.158 | 0.0603 | 0.259 | 0.0092 | 0.633 | -0.258 | -0.0592 | -0.378 (inactive) | 0.185 | -0.046 | 0.139 | 0.361 | 0.491 | 0.395 |
| CCOC(=O)C1=CC[C@@H](c2ccccc2)N(S(=O)(=O)c2ccc(C)cc2)[C@H]1C=Cc1ccccc1 | 0.238 | 0.403 (inactive) | 2.4 (inactive) | 1.46 (inactive) | 2.32 | -0.812 (inactive) | -0.0146 | -0.452 | 0.258 | -0.0828 | 1.66 | 0.37 | 1.03 | 0.151 (inactive) | 0.322 | 0.193 | -0.647 | -0.745 | -0.548 | 0.58 |
| Cc1cccc([C@H]2C[C@H]3C(I)=C[C@@H]2C(=O)[C@]32CO2)c1 | -0.614 | -2.5 (inactive) | -20.2 (active) | -2.15 (inactive) | -0.842 | -0.2 (inactive) | 0.0735 | 0.461 | -0.0085 | -0.108 | -0.636 | -0.251 | 0.154 | -1.48 (inactive) | 0.575 | -0.499 | -0.0512 | 0.445 | 0.125 | 1.03 |
| COC(=O)C1N=C(c2ccc(OCCCO)cc2)N(c2ccccc2)O1 (stereo not given) | 0.433 | -0.686 (inactive) | -1.16 (inactive) | -0.417 (inactive) | 2.07 | 0.267 (inactive) | 0.156 | 0.981 | 0.698 | 0.271 | 1.05 | 0.947 | 1.11 | -0.155 (inactive) | 1.48 | 1.22 | 0.172 | 0.864 | 0.604 | 0.453 |
| CCOC(=O)C=Cc1cc(F)ccc1O | 0.311 | -26.6 (active) | -15.2 (active) | -1.06 (inactive) | 0.905 | -0.624 (inactive) | -0.0446 | -0.173 | -0.18 | -0.233 | 0.188 | -0.137 | -0.31 | -1.37 (inactive) | 0.168 | -0.126 | 0.0683 | 0.0871 | -0.258 | 0.835 |
| O=C1[C@@]23C=C(Br)[C@H](C[C@@H]2COC3)[C@@]12CO2 | -0.186 | 0.108 (inactive) | -1.34 (inactive) | 0.0993 (inactive) | -0.498 | -1.39 (inactive) | -0.124 | 0.648 | 0.574 | -0.184 | 0.35 | -0.419 | -0.555 | 0.536 (inactive) | 0.266 | 0.638 | 0.566 | 0.514 | 0.449 | 0.262 |
| C=C[C@@H](OC)[C@H](OC(=O)Nc1ccc(OC)cc1)c1ccc(OC)c(O)c1 | -0.391 | 0.239 (inactive) | -0.375 (inactive) | -0.901 (inactive) | 1.04 | 0.234 (inactive) | -0.124 | -0.527 | -0.449 | -0.25 | -1.1 | -0.259 | 0.601 | -0.657 (inactive) | -0.818 | -0.465 | -0.75 | -1.11 | -0.642 | -0.267 |
| O=C(CS)NCCCCCCNC(=O)[C@@H]1C[C@@H]2C(=O)NCC(=O)N2[C@@H]1c1ccc(O)cc1 | 0.801 | -2.07 (inactive) | 0.172 (inactive) | -0.436 (inactive) | 2.92 | 0.869 (inactive) | -0.0692 | -0.728 | -0.028 | -0.218 | 1.57 | -0.11 | 0.592 | -1.65 (inactive) | -0.297 | -0.135 | -0.395 | -0.586 | -0.262 | -0.716 |
